Source: the supplement of paper PMC6555819

Tests used:
Assay in all cases: PBM binding z-score (relative to random genomic background probes); higher = stronger binding; sequences stand for … in GC…GCGATTGACAGCGTAGAATGAAGG
[1] = tested on: FXR:RXRa (NR concentration 270 nM, RXRa partner concentration 90 nM)
Outline: (§1)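 Each nuclear receptor dimer, without ligand, was incubated for 1 h on custom Agilent 4×180K protein-binding microarrays. Binding was detected with antibodies against each partner (one per run), and scanned fluorescence was regression-normalized. The binding z-scores are referenced to random human genomic background probes.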

[2] = tested on: LXRa:RXRa (NR concentration 270 nM, RXRa partner concentration 90 nM)
Outline: as §1

[3] = tested on: LXRa homodimer (NR concentration 270 nM)
Outline: as §1

[4] = tested on: LXRb homodimer (NR concentration 270 nM)
Outline: as §1

[5] = tested on: PPARa:RXRa (NR concentration 270 nM, RXRa partner concentration 90 nM)
Outline: as §1

[6] = tested on: PPARg:RXRa (NR concentration 180 nM, RXRa partner concentration 90 nM)
Outline: as §1

[7] = tested on: PPARg:RXRa 270nM:90nM, anti-RXR (NR concentration 270 nM, RXRa partner concentration 90 nM)
Outline: as §1

[8] = tested on: PPARg:RXRa 30nM:10nM, anti-RXR (NR concentration 30 nM, RXRa partner concentration 10 nM)
Outline: as §1

[9] = tested on: PPARg:RXRa 90nM:30nM, anti-RXR (NR concentration 90 nM, RXRa partner concentration 30 nM)
Outline: as §1

[10] = tested on: PPARg:RXRa DBDmut IVT, anti-RXR (DBD mutation: RXRa K156A/R161A, NR concentration 270 nM, RXRa partner concentration 90 nM)
Outline: as §1

[11] = tested on: PPARg:RXRa IVT, anti-PPARg (NR concentration 270 nM, RXRa partner concentration 90 nM)
Outline: as §1

[12] = tested on: PPARg DBDmut:RXRa IVT, anti-PPARg (DBD mutation: PPARg1 K132A/R137A, NR concentration 270 nM, RXRa partner concentration 90 nM)
Outline: as §1

[13] = tested on: PPARg DBDmut IVT, anti-PPARg (DBD mutation: PPARg1 K132A/R137A, NR concentration 270 nM)
Outline: as §1

[14] = tested on: PPARg homodimer (NR concentration 180 nM)
Outline: as §1

[15] = tested on: PXR:RXRa (NR concentration 270 nM, RXRa partner concentration 90 nM)
Outline: as §1

[16] = tested on: PXR homodimer (NR concentration 270 nM)
Outline: as §1

[17] = tested on: RARa:RXR (NR concentration 270 nM, RXRa partner concentration 90 nM)
Outline: as §1

[18] = tested on: RARa homodimer (NR concentration 270 nM)
Outline: as §1

[19] = tested on: RARb:RXRa (NR concentration 270 nM, RXRa partner concentration 90 nM)
Outline: as §1

[20] = tested on: LXRb:RXRa (NR concentration 270 nM, RXRa partner concentration 90 nM)
Outline: as §1

Sequence	PBM binding z-score [1]	PBM binding z-score [2]	PBM binding z-score [3]	PBM binding z-score [4]	PBM binding z-score [5]	PBM binding z-score [6]	PBM binding z-score [7]	PBM binding z-score [8]	PBM binding z-score [9]	PBM binding z-score [10]	PBM binding z-score [11]	PBM binding z-score [12]	PBM binding z-score [13]	PBM binding z-score [14]	PBM binding z-score [15]	PBM binding z-score [16]	PBM binding z-score [17]	PBM binding z-score [18]	PBM binding z-score [19]	PBM binding z-score [20]
CGTCCAAGGTCAAAGGTCAGCGAAGAGATGACGG	8.78	7.06	3.38	1.66	7.31	11	8.69	8.19	9.49	4.17	6.07	0.648	0.832	4.17	7.19	1.93	8.63	2.3	–	–
ATCGAAAGGTCGAGTTGAGTATAGAGAAAGGGAA	4.54	3.84	0.29	1.04	4.32	2.44	2.9	0.961	2.07	-0.0281	1.21	0.792	0.196	1.65	2.74	0.316	3.29	0.834	3.88	–
ATCGAAAGGTCGACGAGGTGAGAATACACCGTTT	5.1	3.9	0.0731	0.224	4.87	3.21	3.7	1.25	2.26	0.716	2.39	0.449	1.17	2.15	3.29	0.612	4.11	0.753	4.1	–
CCTACAGGGCCAAGGTCATTGATCAGTCAAAGCA	3.24	3.38	0.911	-0.2	3.78	2.72	3.94	1.45	3.32	0.158	1.47	-0.788	-0.319	1.8	3.54	1.53	3.67	0.267	3.47	–
CCTTACGGGTCACTTACAGGTTATAGCATTTGGA	4.84	4.49	0.907	0.66	4.62	3.07	3.73	1.27	2.84	3.22	3.45	0.739	0.78	2.43	3.37	0.26	4.24	1.28	3.65	–
ACTCGGAGGACAAAGGTAAGAGCTACGCCAGTGA	-0.107	-0.113	-0.383	-0.762	1.12	2.52	3.87	1.74	3.83	0.286	-0.0365	-0.619	-1.09	0.21	-0.339	-0.386	-0.0753	-0.128	1.17	–
CTATGTAGGTTAAGGGGGTCATTGAGTTTGAAAG	5.19	4.98	2.68	–	–	8.96	7.92	5.98	8.13	7.65	7.94	–	–	3.37	6.54	12.9	6.15	1.4	3.78	6.12
ATATGTAGGTTATCGGGTCATTCATTTTGCGCAT	3.17	3.12	1.9	1.4	5.09	7.3	6.11	3.77	5.76	7.75	7.84	5.27	4.21	4.1	3.39	1.23	3.75	2.1	2.43	–
ATATGTAGGTTAGCGGGGGTCATTCAGACTAGGC	5.82	5.95	3.96	8.88	5.81	6.96	6.71	4.14	6.07	7.07	6.87	5.31	9.65	3.57	6.34	3.48	5.77	1.94	3.55	–
TCTAGTTGGTCAAAGGTCAAACACTCGAAATGCG	6.51	6.59	5.24	2.77	6.82	11.2	10.3	9.94	11	3.57	6.13	0.582	1.1	5.11	6.28	2.64	7.64	2.96	5.23	–
CTTAGTTGGTCAGGAGGTCACACACCGGATATGA	3.89	3.72	2.38	0.947	4.35	4.41	4.69	2.41	4.39	3.35	4.3	1.44	1.09	3.81	4.37	1.79	4.74	3.28	3.83	–
AGTCAAAGTTCACTAGGTTACGTAAGATTCAGCT	4.92	5.44	3.95	1.5	4.85	7.41	6.74	4.4	5.88	3.75	5.6	1.8	1.2	1.99	4.58	4.84	4.08	2.05	4.93	–
AGAATGAGGTTAGCAAAGATCAGGGAAACGCTTG	0.688	1.07	-0.0125	-0.163	1.79	1.02	0.909	0.0816	0.6	2.18	1.55	0.688	0.613	-0.323	0.442	-0.147	0.623	0.53	1.46	–
CATAGTTGGTCAAGGTCACACACGCTATAGGTAC	4.26	4.07	1.83	1.1	4.12	3.78	3.92	1.88	3.28	1.92	3.93	1.23	1.92	3.69	4.35	2.19	4.44	1.85	4.04	–
GATACAGGGTCAAGGCCAGAGTACGCGTATTGAT	6.67	4.16	0.173	-0.282	5.44	5.85	5.43	2.04	4.11	2.82	3.95	1.08	0.22	1.95	3.88	0.227	4.46	0.587	4.44	–
ATATGTAGGTTAGCTGGAGTCATTCAGACTAGGC	0.00563	1.28	-0.0336	0.0591	2.34	3	2.47	0.982	1.63	6.03	6.03	1.63	1.57	0.988	0.231	-0.186	0.556	0.257	0.61	–
TCTAGCTGGTCACGGAGGTCACACACGACGGGTA	3.41	3.79	2.37	0.0556	3.88	3.35	3.83	2.33	3.14	1.56	3.5	0.457	0.217	3.03	4.91	0.955	5.08	1.08	3.81	–
CCTTACGGGTCAAGGTTATACCACGGGTGGTACG	5.46	3.7	0.309	0.0291	4.99	4.6	4.47	1.63	3.83	1.19	3.53	-0.379	-0.205	3.33	3.49	0.498	4.11	1.71	4.21	–
CCTACTGGGCCATTCAGAGGTCACTGATCATATG	1.98	3.26	4.37	0.018	3.77	2.57	3.18	0.819	2.14	4.42	4.67	0.462	0.235	1.87	3.96	0.772	4.08	0.335	3.37	–
ATCGAAAGGTCGTGAAGTGAGTATACAGAAAGGC	4.52	3.75	0.493	0.774	4.76	3.21	3.51	1.42	2.63	0.0713	1.76	1.63	1.88	1.75	2.66	0.278	3.39	1.2	3.73	–
ATCGAAAGGTCGTGAGGTGAGTTTACAGAAAGGC	5.54	4.05	0.339	0.313	5.21	4	4.18	1.98	3.05	0.311	2.19	0.802	0.81	2.01	4.1	1.52	4.59	0.718	4.08	–
CGTCCAAGGGCAATGCTAGGTCAGTGAAAGCATT	0.683	2.37	0.414	-1.33	0.934	-0.00472	0.084	-0.775	-0.291	0.816	0.945	-1.98	-1.04	1.08	1.04	-0.135	1.55	-0.607	3.1	–
ACTCGGGGGACAAAGGTCAGAGCTACGCCAGTGA	5.78	5.7	2.14	5.96	6.14	9.31	8.33	8.12	9.68	2.49	5.75	7.4	7.53	5.43	5.36	1.26	6.35	2.37	4.91	–
GCTTACGGGTCAAAGGTTAAAGCATGAATAGAAT	7.68	6.08	0.955	0.412	7.2	11.8	9.59	9.12	10.3	4.74	6.3	1.36	2.46	1.69	6.29	0.364	8.66	0.51	4.94	–
CGTCAAAGTTCAAGGTAATGTAACAGAAAGCAGC	5.9	5.34	2.54	1	4.74	4.21	5.13	2.14	3.68	0.0949	2.03	0.311	0.686	2.57	3.95	2.92	3.38	1.61	5.14	–
CCTACTGGGCCAAGGTCATTGACCAGTCAAAGCA	3.77	4.03	1.67	-0.702	4.03	4.3	4.66	2.17	4.38	3.82	4.84	-0.707	-1.06	1.94	3.71	1.37	3.95	-0.225	3.45	–
TCGAGTAGGTTACGGGGGCGTTCAGGGATGAAGA	1.63	2.21	0.585	–	–	4.72	4.75	2.93	3.91	4.48	5.35	–	–	2.99	2.69	1.81	2.9	0.56	2.23	4.83
ATCGAAAGGTCGTGAGGTGAGTACACAGAAAGGC	4.79	4.23	0.197	0.501	5.02	3.98	4.57	1.74	3.26	0.432	2.33	1.04	0.897	2.45	3.57	0.557	4.33	0.76	3.91	–
CCTACTGGGCCATTAAGAGGTCATTGATCATATG	2.62	4.19	6.58	0.0638	3.94	2.19	3.06	0.745	2	4.25	4.13	0.259	0.0479	2.02	4.48	1.79	4.14	0.836	2.94	–
CTCGAAAGGGCGTGCTCAGGTGAGTATACCAAAC	0.538	0.109	-0.329	-0.824	0.533	-0.312	0.0309	-0.439	-0.22	-0.316	0.335	-0.537	-0.0248	-0.194	-0.0546	0.0968	0.278	-0.187	1.37	–
